The values that follow come from PubChem BioAssay AID686979 (National Center for Advancing Translational Sciences (NCATS), 2013).

Screen size: about 420,000 compounds; about 50,000 (12%) were called active. Inconclusive results (about 26%) are left out. The sample as a whole holds a higher share of actives than the screen did. A number with no mark means an inactive call. The call rests on the fitted dose curve; in most records, active means well fitted inhibition curve with a large enough effect; inconclusive means small, poorly fitted or top-dose-only effect; inactive means flat fitted curve, though single readings scatter.
On the % scale 0 is the no-effect control and ±100 the full control effect; potency means the concentration at half of the fitted maximal effect.

A short description of the test: qHTS for Inhibitors of human tyrosyl-DNA phosphodiesterase 1 (TDP1): qHTS in cells in presence of CPT. Further: nearly all actives have a fitted effect of over 55% in size. As to conditions: chicken DT40 Tdp1-/-;hTDP1 cells + 20 nM CPT, ATP luminescence, 48 h; series mostly up to 46.2 µM; activity change, negative = growth inhibition: at the top concentration. The essentials: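 Chicken DT40 Tdp1-/- cells complemented with human TDP1, 400 cells/well, exposed to compounds plus 20 nM camptothecin for at least 48 h at 37 C; viability read as ATP content by CellTiter-Glo luminescence.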
On the technique in general: In qHTS, concentration-response curves come from the screen itself.
Turning to `COc1ccc(-c2nc(CN3CCC(C(=O)NCc4ccccc4)CC3)c(C)o2)cc1OC`, the “activity change, negative = growth inhibition” value was -14.1%.
With `CCOC(=O)C1=C(C)Nc2nc3ccccc3n2C1c1cccs1` (stereo not drawn), the “activity change, negative = growth inhibition” value was 0.312%.
For `Cc1ccnc(N2CCCC(C(=O)Nc3cc(F)ccc3C)C2)n1` (stereo not drawn), the “activity change, negative = growth inhibition” value was -19.3%.
The same measure, in the same setting: as for `CC(C)=C1C2CCC1C1C(=O)N(NC(=O)c3ccco3)C(=O)C21` (stereo not drawn), the figure is 1.68%.
On to `COc1cc2c(cc1NC(=O)COC(=O)/C=C/c1ccccc1)oc1ccccc12`, for which the Potency is 20.6 µM (active).
Still for that read-out and setting: as for `O=C(CN1CCN(S(=O)(=O)c2cc(Cl)ccc2Cl)CC1)c1ccc(O)c(O)c1`, the figure is 9.2 µM (active).
Consider `CCOC(=O)c1c(NC(=O)COC(=O)c2ccc(S(=O)(=O)C(F)F)cc2)sc(C(=O)N(C)C)c1C`, for which the “activity change, negative = growth inhibition” value was -14.4%.
Consider `CCOC(=O)/C(C#N)=C/c1cn(CCC(=O)O)nc1-c1ccc(Br)cc1`, for which the “activity change, negative = growth inhibition” value was -3.43%.
Same read-out and setting: under `COc1ccc(S(=O)(=O)N2CCN(C)CC2)c(C)c1` stands 3.87%.
On the same count and under the same terms, under `Cc1ccc(C(=O)N/C(=C/c2ccco2)C(=O)NCCc2c[nH]c3ccccc23)cc1C` stands -41.2%.
Consider `Cc1cccc(C(=O)Nc2ccc(CC(=O)O)cc2)c1`, for which the “activity change, negative = growth inhibition” value was -0.617%.
For the compound `Cc1cccc(N(Cc2ccccc2)C(=O)c2cc(S(=O)(=O)N3CCOCC3)ccc2F)c1`, the Potency was 18.4 µM (active).
Same read-out and setting: as for `COc1ccc(-c2sc3ccccc3c2-c2ccc(OCCN3CCOCC3)cc2)cc1`, the figure is 14.6 µM (active).
As to `CCCCc1c(-c2ccc(Br)cc2)ncn1CCc1ccccc1OC`, the Potency is 1.3 µM (active).
Take `Cc1cc(C)c(NC(=O)CN2C(=O)NC(Cc3ccccc3)C2=O)c(C)c1` (stereo not drawn): the “activity change, negative = growth inhibition” value is -14.1%.
With `N#C/C(=C\c1cccnc1)C(=O)Nc1ccc(SC(F)F)cc1`, the “activity change, negative = growth inhibition” value is -28.9%.
Regarding `O=C(NCCOc1ccccc1Cl)C(=O)Nc1ccccc1`, the Potency was 20.6 µM (active).
For `Cc1cc(=O)oc2cc(OCC(=O)Nc3nnc(C4CC4)s3)ccc12`, the “activity change, negative = growth inhibition” value was 1.7%.
As to `Cn1nnnc1SCCNCc1ccc(Cl)c(Cl)c1`, the “activity change, negative = growth inhibition” value was -1.39%.
Same read-out and setting: under `CCNC(=O)C1(C)CCCN1C(=O)c1ccc(N(C)C)cc1` (stereo not drawn) stands -2.17%.
On the same count and under the same terms, under `COc1cc(OC)cc(-c2nc3nc(C)c(CCC(=O)Nc4ccc(C)cc4)c(C)n3n2)c1` stands -9.57%; under `COc1cc(CCN=Cc2ccccc2O)c([N+](=O)[O-])cc1OC`, 9.53%.
In the case of `Cc1cnc(NC(=O)Cn2cnc3c2c(=O)n(C)c(=O)n3C)s1`, the “activity change, negative = growth inhibition” value was 7.56%.
Consider `CCCc1nc(-c2cc3cc(C)ccc3[nH]c2=O)no1`, for which the “activity change, negative = growth inhibition” value was -11.1%.
The same measure, in the same setting: as for `O=C(NCc1ccccc1)[C@@H]1CSC2c3ccccc3C(=O)N21` (stereo partly drawn), the figure is -16.3%; as for `Cc1ccc(Cc2nnc(SCC(=O)Nc3ccccc3C)[nH]c2=O)cc1`, -17.9%.
Regarding `COc1ccc(S(=O)(=O)N2CCOC2CNC(=O)C(=O)NCc2ccncc2)cc1C` (stereo not drawn), the “activity change, negative = growth inhibition” value was -28.4%.
Same read-out and setting: under `N#Cc1c(-c2ccccc2)c(-c2ccccc2)n[nH]c1=O` stands -27.2%; under `C=CCc1c(C)nc2cc(-c3ccccc3)[nH]n2c1=O`, -22.6%.
For the compound `O=C(CSc1nc2[nH]c(=O)[nH]c(=O)c2s1)Nc1cccc(F)c1`, the “activity change, negative = growth inhibition” value is 0.666%.
For the compound `C=CCNC(=O)c1ccccc1SCc1c(C)noc1C`, the “activity change, negative = growth inhibition” value is 1.92%.
Consider `CCOc1ccc(CCNC(=O)CN2C(=O)NC3(CCc4ccccc43)C2=O)cc1OCC` (stereo not drawn), for which the “activity change, negative = growth inhibition” value was -17.4%.
For `CNC(=S)N/N=C/c1ccc(OCc2ccccc2)c(Br)c1`, the Potency was 9.2 µM (active).
Take `O=C(Nc1ccc(N2CCN(C(=O)C3CC3)CC2)cc1)c1cccs1`: the “activity change, negative = growth inhibition” value was 2.26%.
As to `Cc1ccc(NC(=O)CN(C)C(=O)Cn2nnc(-c3ccccc3)n2)cc1`, the “activity change, negative = growth inhibition” value was 12.9%.
Regarding `CCCc1c(C(=O)O)cnn1-c1ccc(Cl)cc1`, the “activity change, negative = growth inhibition” value was 4.33%.
The same measure, in the same setting: under `Nc1ncc(S(=O)(=O)Nc2ccc(OC(F)(F)F)cc2)cn1` stands 1.29%.
Regarding `COc1cc(OC)cc(C(=O)NNC(=O)CCOc2ccccc2OC)c1`, the “activity change, negative = growth inhibition” value was 12.8%.
Regarding `CCC(=O)Nc1ccc(C(=O)CSc2nnc(CNc3ccc(Cl)cc3)o2)cc1OC`, the Potency was 20.6 µM (active).
In the case of `CCc1nc(N2CCN(C(C)=O)CC2)c2c3c(sc2n1)CCCC3`, the “activity change, negative = growth inhibition” value was -8.38%.
On to `O=C(COC(=O)c1ncc(Cl)c(Cl)c1Cl)NCc1ccccc1`, for which the “activity change, negative = growth inhibition” value was -15.5%.
Turning to `CC1CCCCN1CC(=O)N1CCCc2c1c(=O)oc1ccc(OCc3ccccc3)cc21` (stereo not drawn), the Potency was 16.4 µM (active).
With `COc1cc(C=NC2CCCCC2)ccc1O`, the “activity change, negative = growth inhibition” value was 4.14%.
For `COc1ccccc1-c1nc(NCc2cccs2)c2ccccc2n1`, the Potency is 16.4 µM (active).
Turning to `CN(CC(=O)NCc1ccc2c(c1)OCO2)CC(=O)Nc1ccc(F)c(F)c1F`, the “activity change, negative = growth inhibition” value was -7.17%.
In the case of `COCCN(CCOC)c1nc(N)c2c(N)nc3c(c2c1C#N)CC(=O)N3Cc1ccc(Cl)cc1`, the “activity change, negative = growth inhibition” value is -6.53%.
On the same count and under the same terms, under `O=C(NC(c1ccccc1)c1ccccc1)N1CCN(CCO)CC1` stands 0.157%; under `Cc1ccc(-c2nnc(CN3CCN(C)CC3)o2)cc1`, -20.5%.
